Screens: PubChem BioAssay, several laboratories
Most compounds without a hit are left out; they make up all but 4.7% or so of the library.
ADAM17 inh: inhibitors of human ADAM17; P78536; recombinant ADAM17, EDANS/DABCYL FRET peptide cleavage; inhibition, % at 6.95 µM; actives 0.83% (n = 370,000); AID 720648;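 active means inhibition above the mean of compounds lying between control limits plus 3 SD, set per campaign, cut at about 8.5% in these data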;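 further: 0% = DMSO-only wells as the low control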
KLK7 zymogen act: activators of human kallikrein-7 zymogen | actives 0.9% (n = 370,000) | AID 652039 | purified proKLK7, EDANS-DABCYL substrate fluorescence; 100% is mature enzyme control, 0% vehicle | activation, % at 7 µM | P49862;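 active means activation above the mean of all tested compounds plus 3 SD, computed per campaign excluding outliers beyond control limits, cut at about 13% in these data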
rCAG RNA binder: r(CAG) repeat RNA binding; actives 1.3% (n = 370,000); inhibition, % at 3 µM; AID 651821; TO-PRO-1 dye displacement fluorescence;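 active means inhibition above the plate cutoff, the mean of all test compounds on that plate plus 3 SD, cut at about 35% in these data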;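 further: 0% = DMSO alone and 100% = 100 µM mitoxantrone as full dye displacement; higher means more dye released from RNA so lower well fluorescence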
ADAM10 inh: ADAM10 inhibition, QFRET primary screen; O14672; recombinant ADAM10, EDANS/DABCYL FRET peptide cleavage, 3 h; inhibition, % at 7 µM; actives 0.62% (n = 370,000); AID 720582;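 active means inhibition above a per-campaign cutoff equal to the mean of compounds falling between control-based bounds plus 3 SD, cut at about 20% in these data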;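 further: 0% = DMSO wells while the 100% control is not disclosed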
MPTP block: inhibitors of mitochondrial permeability transition pore; isolated mouse mitochondria, Ca2+ swelling absorbance, 30 min; inhibition, % at 10 µM; actives 1.4% (n = 360,000); AID 602449;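 active means inhibition of 50% or more, scaled per plate between neutral and stimulator controls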;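 further: 0% = DMSO wells given calcium and 100% = 1 mM EGTA wells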
Pemphigus Ab inh: blocks pemphigus antibody binding to human desmoglein-3. actives 0.48% (n = 310,000). binding (percent of control), % at 10 µM. DSG3-coupled beads, scFv-anti-DSG3-GFP binding, flow cytometry; hits give low values. AID 588358;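 active means binding more than 3 SD below its plate's average and above zero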;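 further: hits lower antibody fragment binding to DSG3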
Target sequence (P32926 whole entry, looked up, the tested form may be a part): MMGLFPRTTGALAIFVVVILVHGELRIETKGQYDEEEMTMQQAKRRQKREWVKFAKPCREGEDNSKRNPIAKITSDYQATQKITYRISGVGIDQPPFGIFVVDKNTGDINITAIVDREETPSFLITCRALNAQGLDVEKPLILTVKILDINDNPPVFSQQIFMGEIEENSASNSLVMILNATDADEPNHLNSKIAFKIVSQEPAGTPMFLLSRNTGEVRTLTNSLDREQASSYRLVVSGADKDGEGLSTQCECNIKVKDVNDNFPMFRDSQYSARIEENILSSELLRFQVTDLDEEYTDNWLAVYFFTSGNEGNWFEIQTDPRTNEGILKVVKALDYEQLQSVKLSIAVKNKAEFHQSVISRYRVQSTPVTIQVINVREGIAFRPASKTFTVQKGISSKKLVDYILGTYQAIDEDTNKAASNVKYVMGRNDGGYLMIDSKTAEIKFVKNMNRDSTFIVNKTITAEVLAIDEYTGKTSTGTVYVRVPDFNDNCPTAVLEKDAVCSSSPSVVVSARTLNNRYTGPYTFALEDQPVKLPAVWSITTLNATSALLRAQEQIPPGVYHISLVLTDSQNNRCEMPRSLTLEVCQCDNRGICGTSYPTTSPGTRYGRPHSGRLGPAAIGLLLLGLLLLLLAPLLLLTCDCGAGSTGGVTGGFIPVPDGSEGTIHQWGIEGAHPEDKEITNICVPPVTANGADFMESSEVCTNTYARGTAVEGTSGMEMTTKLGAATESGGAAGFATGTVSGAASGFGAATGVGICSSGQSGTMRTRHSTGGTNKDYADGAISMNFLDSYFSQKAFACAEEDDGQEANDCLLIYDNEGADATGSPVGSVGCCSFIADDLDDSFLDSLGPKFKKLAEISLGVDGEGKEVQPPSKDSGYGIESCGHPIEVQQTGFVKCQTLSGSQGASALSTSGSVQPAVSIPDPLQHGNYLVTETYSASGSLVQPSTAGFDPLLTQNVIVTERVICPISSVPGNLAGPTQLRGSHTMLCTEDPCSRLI
ADAM10 confirm: human ADAM10 inhibition, confirmation; shares compounds with ADAM10 inh; ADAM10 QFRET peptide cleavage, EDANS fluorescence; inhibition, % at 6.95 µM; actives 1% (n = 2,100); AID 743208;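 active means inhibition above about 20% chosen separately for each screening run, limit read from the data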;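 further: 0% = DMSO wells and 100% = marimastat wells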
ADAM17 counter: counter-screen for ADAM10 exosite inhibitors: inhibitors of human ADAM17; shares compounds with ADAM10 inh; ADAM17 QFRET peptide cleavage, EDANS fluorescence; inhibition, % at 6.95 µM; actives 0.5% (n = 2,100); AID 743214;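 active means mean triplicate inhibition above the solvent-only control wells' mean plus 3 SD, cut at about 12% in these data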;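 further: 0% = DMSO wells and 100% = marimastat wells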
Active calls of the source: *; . = no result shown.

SMILES	ADAM17 inh	KLK7 zymogen act	rCAG RNA binder	ADAM10 inh	MPTP block	Pemphigus Ab inh	ADAM10 confirm	ADAM17 counter
COc1ccccc1/C=N/NC(=O)c1cc2c(ccc3ccccc32)o1	-5	-6	5	-34	0	.	.	.
O=C(NCC(=O)N1CCOCC1)c1ccc(Cl)c(Cl)c1	-6	0	1	-6	0	145	.	.
COc1ccc(-c2cn[nH]c2-c2ccc(OCc3ccccc3F)cc2O)cc1OC	8	0	3	23*	6	111	10	4
CCOC(=O)COc1ccc2c(c1)c(C(C)=O)c(C)n2-c1ccc(OC)cc1	7	0	-7	21*	0	106	3	1
CC(C)(C)c1ccc(Cn2nnc3c(=O)[nH]c(C4CCCN(C(=O)c5cccs5)C4)nc32)cc1 (stereo not given)	8	-1	16	24*	2	105	1	0
CN(C)c1ccc(N=Nc2ccc(C(=O)O)cc2)cc1	-3	0	5	-4	3	95	.	.
Cc1cc(C)c(Cn2cnc(-c3ccc([N+](=O)[O-])cc3)c2)c(C)c1	-16	0	10	29*	2	98	4	1
CC1CCN(CCCNC(=O)CN2CCN(Cc3ccc(Cl)cc3)C2=O)CC1	-1	0	3	49*	-2	115	3	1
CCOC(=O)[C@H]1[C@H]2COc3ccc(Br)cc3[C@H]2N2C(=O)CN(Cc3ccc(C)cc3)C(=O)[C@@]12C	5	1	-12	20*	0	110	1	1
Cc1ccccc1Nc1nc(N)nc(COC(=O)c2cccc(S(=O)(=O)NCc3ccccc3)c2)n1	4	0	1	23*	0	115	2	0
O=C(Nc1ccc2c(c1)N(Cc1ccccc1)C(=O)c1ccccc1S2)NC1CC1	7	0	3	21*	35	106	4	1
COc1cc(OC)cc(C2=Cc3ccccc3C(CC(=O)c3ccco3)N2c2ccc(-c3cccnc3)cc2)c1 (stereo not given)	6	-6	14	1	1	.	.	.
OC(c1ccc(Cl)c(Cl)c1)c1ncc(-c2ccccc2C(F)(F)F)[nH]1 (stereo not given)	10*	0	2	22*	20	.	2	1
COC(=O)[C@]12C[C@H](CC(=O)NCCc3ccccc3OC)C(=O)N(Cc3cccc4ccccc34)C1=C[C@H](C1CCCC1)O[C@@H]2C	7	0	10	25*	.	.	10	3
Cc1ccc(S(=O)(=O)N(C)C)cc1NC(=S)NNC(=O)C1CC1	-2	0	-2	20*	-5	96	0	0
O=[N+]([O-])c1ccc2nc(-c3ccccc3[N+](=O)[O-])[nH]c2c1	2	0	2	6	16	106	.	.
CCc1c(C#N)c(SCCC(=O)Nc2cccc(OC)c2)nc2c1C(=O)CC(C)(C)C2	7	-1	-5	22*	2	101	8	1
CCN(c1ccc(NC(=O)c2ccc(N3CCCC3=O)cc2)cc1)C(C)C	-1	0	-3	2	0	111	.	.
CN(C)CCCN1c2ccc([N+](=O)[O-])cc2CCc2cc([N+](=O)[O-])ccc21	8	0	20	23*	0	106	0	1
O=S1(=O)N[C@H](Cc2ccccc2)COc2cc(N3CCOCC3)ccc21	-2	0	1	-13	.	.	.	.
COc1ccc(C(=O)COC(=O)/C=C/c2ccccc2)cc1	-4	0	-3	-7	-2	108	.	.
CCn1cc(CN2CCCC(C(=O)Nc3cccc(-n4cccn4)c3)C2)cn1 (stereo not given)	-3	0	0	-5	1	103	.	.
Cc1cc(C)c(C(O)c2ncc(-c3cccc(F)c3)[nH]2)c(C)c1 (stereo not given)	3	0	1	1	2	.	.	.
O=C(Nc1ccccc1)c1ccc(-c2ccccc2Cl)o1	4	1	4	20*	1	111	6	2
c1nc(N2CCOCC2)c2c3c(sc2n1)CCCC3	-3	0	2	-13	8	100	.	.
SMILES	ADAM17 inh	KLK7 zymogen act	rCAG RNA binder	ADAM10 inh	MPTP block	Pemphigus Ab inh	ADAM10 confirm	ADAM17 counter
COc1ccc(S[C@]2(C(=O)N3CCN(C(C)=O)CC3)CC(=O)N(C(=O)c3ccccc3)[C@@H]2c2ccc(OC)cc2)cc1	-4	0	11	-5	.	.	.	.
O=C(C1CC1)n1ccc2ccc(-c3ccc4ccn(Cc5ccccc5)c4c3)cc21	-9	-5	10	-9	.	.	.	.
COC(=O)[C@]1(CC(C)C)NC=C(C(=O)c2ccccc2)[C@@H]1c1cccc(C(F)(F)F)c1	1	1	1	5	.	.	.	.
Cc1ccc(C(=O)O)cc1NC(=S)NC(=O)Cc1ccccc1	-6	-1	4	0	-1	98	.	.
Cc1cc(C)c(C)c(S(=O)(=O)Nc2ccc3cn[nH]c3c2)c1C	-6	-1	4	99*	1	98	1	1
CC(=O)c1nn(-c2ccc(Cl)cc2)c(=O)[nH]c1=O	-2	0	5	-1	0	96	.	.
COc1ccccc1NCC(O)COc1ccc(C(C)(C)C)cc1 (stereo not given)	5	1	-7	21*	5	.	2	1
COc1cccc(/C=C2\SC(=S)N(N3CCOCC3)C2=O)c1OC	5	0	-2	5	1	96	.	.
COc1ccc(-c2cn[nH]c2-c2ccc(OCc3ccccc3)cc2O)cc1	7	0	8	20*	6	106	14	5
COc1cc(NC(=O)c2cc(-c3ccccc3Cl)on2)cc(OC)c1OC	3	0	1	33*	0	132	4	1
COC(=O)c1cnc(Nc2nc(C(N)COCc3ccccc3)cs2)nc1C(F)(F)F (stereo not given)	5	0	16	22*	2	.	3	1
Cc1cccc(C)c1OCc1nnc(SCC(=O)O)n1-c1c(C)cccc1C	-4	0	31	-3	.	.	.	.
COc1ccc2c(c1)OC[C@H]1[C@H]2N2C(=O)CN(Cc3ccccc3)C(=O)[C@@]2(C)[C@H]1c1ccccc1	8	0	-32	23*	0	109	4	1
CCCn1c(C(CO)Nc2nc(-c3cccc(Br)c3)cs2)nc2ccccc21 (stereo not given)	9	-1	3	22*	0	103	10	3
COC(=O)c1ccccc1NC(=S)NC(NC(=O)c1ccccc1[N+](=O)[O-])C(Cl)(Cl)Cl (stereo not given)	-6	-1	13	-3	6	.	.	.
COc1ccccc1CNS(=O)(=O)c1ccc(-n2cnnn2)c(C)c1	-4	0	-2	-3	1	.	.	.
